# “And” between values parts separate entries of the source, which are not always exact repeats. Equal values may be shown once. Records with an inconclusive call do not appear. Numbered stars: 1 amine (or outer) side, 2 acyl side, 3 side chain; on linkers, the order of the positions; unused ones are H or OH. Bridge positions count the residues as written; N and C are the ends. Square brackets hold non-standard residues; d marks the D form. Peptide text beside a SMILES is read from it. I, II: the chains in the order shown. Actinocin(9to1) = Cc1c2oc3c(C)ccc(C(=O)[*:1])c3nc-2c(C(=O)[*:2])c(N)c1=O; NMeV = CN[C@H](C(=O)O)C(C)C; Sar = CNCC(=O)O
# Test: qHTS assay for small molecule antagonists of retinoid X receptor alpha signaling (AID 588546);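 note: cells stimulated with 9-cis-retinoic acid as agonist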
# Conditions: HEK293T RXRa-UAS-bla, beta-lactamase ratio, antagonist mode; measured here: W530 green channel, cytotoxicity proxy
# Method in brief: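 Beta-lactamase reporter inhibition, read as CCF4 fluorescence ratio (ex 405, em 460/530 nm) after 2 h at RT. HEK293T UAS-bla cells, 2500/well, were stimulated with 9-cis-RA at 500 or 100 nM final alongside test compound for 18 h at 37 C.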
# % is set by controls: 0 for no effect and ±100 for the full control effect.
row,SMILES,max response
1,CC(O)(P(=O)(O)O)P(=O)(O)O,-2.39%
2,CCCCCCc1ccc(O)cc1O,0.899% and 2.91%
3,C[C@H]1C[C@H]2[C@@H]3CCC4=CC(=O)C=C[C@]4(C)[C@@]3(Cl)[C@@H](O)C[C@]2(C)[C@@]1(O)C(=O)CO,10.8%
4,COc1cccc2c1C(=O)c1c(O)c3c(c(O)c1C2=O)C[C@@](O)(C(C)=O)C[C@@H]3O[C@H]1C[C@H](N)[C@H](O)[C@H](C)O1,-11.9%
5,NC(=NCCCCCCN=C(N)/N=C(\N)Nc1ccc(Cl)cc1)/N=C(\N)Nc1ccc(Cl)cc1,21.2%
6,C=CCc1ccc(O)c(OC)c1,-4.42% and -7.03%
7,Cc1cc(=O)n(-c2ccccc2)n1C,-18.2%
8,Oc1c(Cl)cc(Cl)cc1Sc1cc(Cl)cc(Cl)c1O,1.12%
9,"Cc1c2oc3c(C)ccc(C(=O)N[C@@H]4C(=O)N[C@H](C(C)C)C(=O)N5CCC[C@H]5C(=O)N(C)CC(=O)N(C)[C@@H](C(C)C)C(=O)O[C@@H]4C)c3nc-2c(C(=O)N[C@@H]2C(=O)N[C@H](C(C)C)C(=O)N3CCC[C@H]3C(=O)N(C)CC(=O)N(C)[C@@H](C(C)C)C(=O)O[C@@H]2C)c(N)c1=O (I: T[dV]P[Sar][NMeV] / II: T[dV]P[Sar][NMeV]; ester I:1-I:C, II:1-II:C; linker I:N-II:N via Actinocin(9to1))",-13.6% and -1.23%
10,O=C1OC(c2ccc(O)cc2)(c2ccc(O)cc2)c2ccccc21,6.51%
11,O=c1ccc2ccccc2o1,0.52% and -14.8% and -12.1%
12,CN(C)/N=N/c1nc[nH]c1C(N)=O,-0.507%
13,CC(O)C(=O)O (centres undefined),7.59%
14,CC(C)(Oc1ccc(Cl)cc1)C(=O)O,-15.3%

# Source: PubChem BioAssay (NCATS)
